# The full list was thinned out, with hits kept by preference.
# Dicer processing = inhibitors of Dicer pre-microRNA processing, primary screen, biochemical, cat-ELCCA, chemiluminescence. cat-ELCCA pre-miR-21 Dicer processing; active compounds read high. z-score at 25 µM. 6% of 47,000 active. AID 1347074, 2019; in the data active = z-score above about 3, passing the limit was not always enough;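 also: plate controls were vehicle for no effect and no enzyme for full effect; higher signal means more uncleaved substrate so more Dicer inhibition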
# Starred values were filed as active, the others as inactive.
SMILES,Dicer processing
Cn1c2ccccc2n2nc(CCC(=O)O)c(=O)nc12,2.1
O=C(NCC1CC1)NC(=O)c1c(Cl)cccc1Cl,-2.1
Cc1nn(C(=O)c2cc(C)n(-c3ccccc3)n2)c(C)c1Br,0.82
CC1(C)CC(=O)C2=C(C1)Nc1nonc1NC2c1cccnc1 (stereo unspecified),0.59
O=C1NC(=S)N/C1=C/c1cccs1,4.1*
CC1=CC(C)(C)N=C(Nc2nc(C)c3cc(C)cc(C)c3n2)N1,-0.43
C#CC(CC)(CC)NC(=O)Nc1ccccc1,0.08
O=C1CC(NCCc2c[nH]c3ccccc23)C(=O)N1c1ccccc1 (stereo unspecified),0.28
Cc1nc2ncccn2c1-c1csc(Nc2ccc(O)cc2)n1,9.1
COCc1cc(C)nc(N2CCN(Cc3ccccc3)CC2)c1C#N,0.42
CC1SC(c2cccnc2)N(c2ccc(Cl)cc2)C1=O (stereo unspecified),6.3
CCCCn1c(C)cc(=S)cc1C,4.5*
C=CCN1C(=O)C(O)(CC(=O)c2ccc(C(C)C)cc2)c2cc(Br)ccc21 (stereo unspecified),2.5
COc1cc(Cl)c(NC(=O)c2ccc(Cl)cc2)c(Cl)c1,0.45
OC(CC#CCN1CCCCC1)(c1ccccc1)C1CCCC1 (stereo unspecified),1.2
CC1(C)CC(=O)C2=C(C1)OC(N)=C(C#N)C21C(=O)c2ccccc2C1=O,-0.06
c1csc(-c2nnc(N3CCOCC3)c3ccccc23)c1,0.89
Cc1cccc(NC(=O)c2ccc(-c3ccccc3)s2)c1C(=O)O,2.3
O=C(NCc1ccccc1)NCc1ccccc1,3.6*
CC(C)Cc1nc(SCC(=O)c2ccccc2)n[nH]1,-0.18
CCOc1cc(C2Nc3c(C)cccc3-c3cc(C)nn32)ccc1O (stereo unspecified),3.6*
Cc1c(O)c(=O)n(-c2ccccc2)n1C,0.57
Cc1cc2nc3[nH]c4ccc(F)cc4c3nc2cc1C,1.1
Cc1nc2ccc(NC(=O)c3ccccc3C)cc2o1,-1.3
CCOc1ccc(/C=C/c2nc(-c3ccc(OC)c(OC)c3)no2)cc1OCC,5.2*
SMILES,Dicer processing
CCCCC(=O)Nc1sc2c(c1C(=O)OCC)CC(C)(C)OC2,-0.37
Cc1ccc(S(=O)(=O)Nc2cc(Cl)c3oc(=O)sc3c2)c(C)c1,12*
COCc1nc(SCC(=O)OC)c(C#N)cc1C(=O)OC,0.11
CCOC(=O)C(CC)Oc1ccc2c(=O)c(-c3ccc(Cl)cc3)coc2c1 (stereo unspecified),1.1
CCOc1cc(C2C(C(=O)OC3CCCC3)=C(C)NC3=C2C(=O)CC(c2cccs2)C3)ccc1O (stereo unspecified),2.3
CCOc1cccc(C(c2c[nH]c3ccccc23)c2c[nH]c3ccccc23)c1OC,4*
Cc1ccc(S(=O)(=O)N(C)C)cc1NC(=O)c1ccccc1,-1.2
CC(C)c1ccc(NCN2C(=O)CCC2=O)cc1,3.7*
COC(=O)C1C(c2ccc(O)cc2)C(C(=O)OC)S(=O)(=O)CS1(=O)=O (stereo unspecified),-0.77
O=S(=O)(c1ccc(Cl)cc1)c1nc(-c2ccccc2Cl)oc1N1CCOCC1,1.1
CC(C)Cn1c(NCc2ccco2)nc2c1c(=O)[nH]c(=O)n2C,4.5*
COc1ccccc1CN1CCN(Cc2c[nH]c3ccccc23)CC1,2
CN(C)/C=C1/N=C(c2ccccc2)OC1=O,1.1
CCOc1ccc(C2/C(=C(/O)c3ccc(C)cc3)C(=O)C(=O)N2CC(C)O)cc1 (stereo unspecified),-0.91
CCCOC(=O)C1=C(C)NC2=C(C(=O)CC(c3cccs3)C2)C1c1coc2ccc(C)cc2c1=O (stereo unspecified),-0.42
O=C1CN(CC(=O)N2CCN(c3ccc(F)cc3)CC2)c2ccccc2O1,-3.2
O=C(CC1(O)C(=O)N(CCc2ccccc2)c2ccc(Cl)cc21)c1ccccc1O (stereo unspecified),0.65
O=C1Cc2ccccc2C(c2ccccc2)N1 (stereo unspecified),0.47
CC(C)(C)c1cnnn1-c1ccc(NC(=O)c2cccs2)cc1,1.5
CN1C(=O)C(O)(CC(=O)c2ccc(C(C)(C)C)cc2)c2ccccc21 (stereo unspecified),0.59
CN(C)c1ccc(/C=C/C2=Nc3ccccc3C2(C)C)cc1,-1.1
COc1ccc(/C(O)=C2\C(=O)C(=O)N(CCN(C)C)C2c2ccc(C)cc2)cc1 (stereo unspecified),1.2
Cc1nc(C)c(S(=O)(=O)NCc2ccc(N3CCN(C)CC3)cc2)s1,0.3
CCCc1nn(C)c(C(N)=O)c1[N+](=O)[O-],5.5*
Nc1c(-c2ccc3ccccc3n2)c2ccc([N+](=O)[O-])cc2c(=O)n1Cc1ccccc1,-1.1
SMILES,Dicer processing
NC(N)=N/N=C/c1ccc(Cl)c(Cl)c1,0.83
Cc1cc(F)ccc1S(=O)(=O)Nc1c(C)n(C)n(-c2ccccc2)c1=O,-0.46
CC1Sc2ccc(Cl)cc2-c2nc(-n3cccc3)ncc21 (stereo unspecified),-3.1
O=C(Nc1ccc(Cl)cc1)Nc1csc(-c2ccc(C(F)(F)F)cc2)n1,-1.2
CCOC(=O)c1cc(C)nc(N2CCC(C(N)=O)CC2)c1C#N,-0.19
CC(=O)n1c2ccccc2c2nc(Nc3ccccc3)sc21,-0.17
CC(c1ccccc1)n1c(OC(=O)N(C)C)nnc1SCC(=O)c1ccc2c(c1)OCCO2 (stereo unspecified),3.6*
COc1c(Br)cc(-c2nnn(Cc3ccc(C)cc3)n2)cc1Br,-0.79
COc1ccc(NC(=O)c2ccc([N+](=O)[O-])o2)cc1Cl,3.2*
O/N=C/c1c(-c2ccc(Cl)cc2)[nH]c2ccccc12,5*
N/C(=N\OC(=O)Nc1ccc(Cl)cc1)c1nccnc1Sc1ccc(Cl)cc1,2.6
CC1(C)C=Cc2cc(/C(N)=N/O)ccc2O1,0.53
Nc1ccccc1C(=O)N/N=C/C=C/c1ccccc1,0.15
CC(C)(C)n1nc(C2CC2)c(Br)c1NC(=O)c1ccccc1Cl,-1.5
CN(CCCN1c2ccccc2CCc2ccccc21)CC(=O)c1ccc(Cl)cc1,-0.11
Cc1onc(-c2ccccc2Cl)c1C(=O)OCC(=O)c1ccc(Br)cc1,3.9*
O=[N+]([O-])c1cccc(Cl)c1Oc1ccccc1,0.2
COc1ccc(C2C(C#N)=C(N)Oc3n[nH]c(-c4ccc5c(c4)OCO5)c32)cc1OC (stereo unspecified),-5.8
COc1cccc(OCC(O)Cn2cnc3cc(C)c(C)cc32)c1 (stereo unspecified),1.2
CSC1=N/C(=C/c2ccco2)C(=O)N1,-0.55
CCOC(=O)c1cnc(NNC(=O)c2ccccc2F)nc1C(F)(F)F,1.9
CC(c1ccccc1)c1nnc(N)s1 (stereo unspecified),0.97
COc1cccc(NC(=O)NCCN2CCN=C2C)c1,-0.02
CC1CCN(C(=O)c2nn3c(c2Cl)NC(c2ccco2)CC3C(F)(F)F)CC1 (stereo unspecified),4*
Nc1ccc(CCc2nc3cc(N)ccc3o2)cc1,3.9*
O=C(CSc1nnc2ccccn12)Nc1nc(-c2ccc(Cl)cc2)ns1,-2.9
CCc1nnc(NC(=O)CSc2nnnn2-c2ccccc2)s1,1.8
N=c1scc(-c2ccc(Cl)cc2)n1-c1cc(Cl)ccc1Cl,0.56
COc1ccccc1N1CCN(C(=O)c2cc(C)on2)CC1,-0.05
